# Shiga toxin inh: A qHTS for Small Molecule Inhibitors of Shiga Toxin; Vero cells, Shiga toxin protein synthesis inhibition reporter; inhibition, % at 38.7 µM; 9.2% of 290,000 active; AID 2315, 2010; in the data active = inhibition mostly above about 28%, no sharp cut-off; inactive = mostly below about 43%; note: 0% is about no effect
# Pf growth 48h: Primary qHTS for delayed death inhibitors of the malarial parasite plastid, 48 hour incubation; P. falciparum luciferase growth in erythrocytes, 48 h; Potency, µM (doses to about 28.7 µM), without a hit: top-dose activity change, negative = inhibition, most hits filed as inhibitors; 5.9% of 310,000 active; AID 504832, 2011; note: potency is the fitted concentration of half-maximal effect; % is set by controls: 0 for no effect and ±100 for the full control effect
#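 A one-generation exposure of luciferase-tagged malaria parasites in RPMI 1640/Albumax erythrocyte culture, 37 C and 5% CO2. Inhibition is inferred from decreased luminescence after adding detection reagent.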
# Cycloheximide cs: Cycloheximide Counterscreen for Small Molecule Inhibitors of Shiga Toxin | cell reporter, cycloheximide protein synthesis inhibition counterscreen | max response, % | 12% of 300,000 active; in the data active = max response mostly above about 13%, no sharp cut-off; inactive = mostly below about 14%; note: read at 38.3 µM for the half of the compounds with a filed dose; 0% is about no effect
# HCMV inh: qHTS Assay for inhibitors of the human cytomegalovirus (HCMV). HFF cells, HCMV-luciferase reporter, 72 h; hits give low values. activity change, negative = inhibition, % at 57.5 µM. 4.5% of 410,000 active; in the data active = activity change below about -60%; inconclusive = no clear call, values can overlap the other calls; inactive = above about -39%; note: % is set by controls: 0 for no effect and ±100 for the full control effect
#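 Cell-based, HFFs, 1000 cells/well, 16 h 37C; cpds in DMSO + HCMV-luc, MOI 1 PFU/cell; 72 h 37C; OneGlo luminescence after 5 min RT; norm. to buffer vs Salinomycin 10uM.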
# Pf growth 96h: Primary qHTS for delayed death inhibitors of the malarial parasite plastid, 96 hour incubation; P. falciparum luciferase reporter growth, 96 h; Potency, µM (highest dose often 28.7 µM), for the others: top-dose activity change, negative = inhibition, usual class: inhibitors; 6.9% of 320,000 active; AID 504834, 2011; note: potency is the fitted concentration of half-maximal effect; % is set by controls: 0 for no effect and ±100 for the full control effect
#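 Plates of compound plus infected erythrocytes (2% hematocrit, 0.05% parasitemia final) incubate 96 hours, 37 C, 5% CO2. Detection reagent added; reduced luminescence from the parasites' luciferase reporter flags inhibition.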
# * hit, by the source's call; ? = inconclusive; · = no result given. Compounds with a hit are over-represented: about 20% of the library has one in this group of screens. Unless noted, calls come from the whole dose curve; as a rule, active = well fitted inhibition curve with a large enough effect; inconclusive = small, poorly fitted or top-dose-only effect, or another doubt; inactive = no such curve, though single readings can be large or run the other way.
SMILES,Shiga toxin inh,Pf growth 48h,Cycloheximide cs,HCMV inh,Pf growth 96h
O=C(c1ccccc1)c1ccc(CN2C(=O)c3ccccc3C2=O)o1,-5.3,3.8%,8.1,6.1,7.5%
COc1cc(OC)cc(C(=O)N2CCN(C(=O)c3cccnc3)CC2)c1,-10.2,?,0.7,6.0,14.7µM*
Cc1oc2cc(O)cc(O)c2c(=O)c1-c1ccc2c(c1)OCCCO2,116.0*,103.3%,33.6*,13.6,·
CCOC(=O)N1CCC2(CC1)C(C#N)=C(N)Oc1c2c(C)nn1-c1cccc(Cl)c1,0.3,9.28µM*,-3.0,?,23.2%
O=C(CS(=O)(=O)c1ccccc1)Nc1nccs1,-3.2,4.8%,-1.4,4.6,0.4%
CN1CCN(C(=S)NCCc2ccccc2)CC1,44.5,39.8%,35.0*,106.4,43.6%
O=C(NNc1nc(-c2ccc(F)cc2)cs1)c1ccccc1,4.1,5.22µM*,5.2,-98.6*,8.28µM*
CCOc1ccccc1N(C(=O)c1snc(C(N)=O)c1N)C(C(=O)NCc1ccccc1)c1ccc(O)cc1 (configuration not stated),18.1,11.7µM*,-6.4,-29.9,?
NNC(=O)COc1ccccc1[N+](=O)[O-],17.5,11.4%,24.5*,-0.1,21.1%
CCC(CO)[n+]1c(C)cc(/C=C2\Sc3ccccc3N2Cc2ccccc2)cc1C (configuration not stated),12.0,0.37µM*,-1.0,-100.5*,?
O=C(Nc1nc(-c2ccc(F)cc2)cs1)c1cccc(N2C(=O)CCC2=O)c1,17.5,4.0%,15.7*,17.7,39.4%
CSc1nc(-c2ccc(C)cc2)nc(N)c1C#N,6.0,0.0%,13.7,91.5,56.8%
CCN(CC)C(=O)C1=C(C)N(Cc2ccccc2)C(=O)C(CC(=O)NCc2cccs2)C1 (configuration not stated),·,·,·,-30.7,·
CCN1CCCC1CNC(=O)C(=O)Nc1ccccc1 (configuration not stated),85.6*,95.8%,29.4*,49.3,?
CC(=O)N[C@@H](C)c1nc2ccccc2n1CCCN1CCN(c2nc(-c3ccc(C)cc3)cs2)CC1,17.0,?,1.4,-67.5*,?
Cn1cc(S(=O)(=O)c2cccc(Cl)c2)c(=O)c2cc(F)c(N3CCCCC3)cc21,·,·,·,-61.5*,·
CC(=O)c1cccc(OCCCOc2cccc3cccnc23)c1,20.3,-0.3%,18.6*,5.8,?
CCOc1ccccc1C(=O)N[C@H](C(=O)OCC(=O)Nc1nnc(-c2ccccc2)o1)C(C)C,·,·,·,20.3,·
Cn1cc(SCC(=O)O)c2ccccc21,-11.1,·,-5.6,26.6,-43.6%
Cc1nc(C(=O)N(C)C)nn1-c1cc(Cl)ccc1Cl,-8.5,3.5%,6.5,-17.5,3.8%
CN(C)c1ccc(CNC(=O)C(Cc2ccccc2)NS(=O)(=O)c2ccc3c(c2)oc(=O)n3C)cc1 (configuration not stated),·,·,·,-1.1,·
COc1ccccc1C1N(c2ccc(Cl)cc2)C(=O)C2CCCN21 (configuration not stated),-7.3,-28.8%,5.3,-75.3*,40.9%
O=C(Cc1ccon1)c1ccc(O)cc1O,-6.6,28.5%,-1.3,-26.2,24.9%
COC1OC(O)C(NC(=O)C(F)(F)F)CC1O (configuration not stated),·,·,·,-2.1,·
COc1ccc(/C=N/NC(=O)/C(=C/c2ccccc2)CCO)cc1,13.4,?,11.7*,-36.3,-23.5%
SMILES,Shiga toxin inh,Pf growth 48h,Cycloheximide cs,HCMV inh,Pf growth 96h
C=CCc1c(C)nc2c(-c3ccccc3)cnn2c1N1CCOCC1,84.0*,164.0%,58.3*,?,263.1%
COc1ccc(NC(=O)CSC2=Nc3ccccc3C3=NC(CCC(=O)NCc4ccco4)C(=O)N23)cc1 (configuration not stated),·,·,·,-37.4,·
CCOc1cccc(CC(=O)N2CCc3c([nH]c4ccccc34)C2c2ccc(Cl)cc2)c1OCC (configuration not stated),·,·,·,-1.9,·
Cc1ccc(S(=O)(=O)Nc2ccc(N=Nc3ccc(O)cc3)cc2)cc1,21.4,-17.8%,7.8,-26.7,6.1%
CCOc1ccccc1NC(=O)Cn1c(=O)n(-c2ccc(C)c(C)c2)c(=O)c2c(C)c(C(=O)N(C)C)sc21,·,·,·,-3.0,·
Cc1nn(-c2ccccn2)c2c1C(=O)C(Br)CC2 (configuration not stated),-11.9,?,11.5,·,29.6%
COCCn1c(C)cc(C(=O)COC(=O)c2ccc3ncsc3c2)c1C,109.8*,108.3%,23.9*,35.7,?
COc1ccc(-c2oc3ccc(-c4cc(OC)c(OC)c(OC)c4)cc3c2C#Cc2ccsc2)cc1,-6.0,-40.7%,-2.2,?,7.38µM*
O=C(CN1C(=O)CCC1=O)Nc1nc2c(F)cc(F)cc2s1,·,·,·,16.0,·
COc1ccc(CCNC(=S)N2CCN(S(=O)(=O)c3ccccc3F)CC2)cc1,14.5,13.1µM*,2.0,?,?
C=CCNC(=O)CN(c1cc(Cl)ccc1OC)S(=O)(=O)c1ccc(C)c([N+](=O)[O-])c1,-7.7,2.62µM*,-2.7,-2.8,85.6%
COc1ccc(/C=C/c2nc(-c3ccccc3O)n(-c3ccccc3)n2)cc1OC,·,·,·,-19.1,·
Cc1cc(C(=O)Nc2nc(C)c(C(=O)N(C)C)s2)ccc1[N+](=O)[O-],53.6*,179.0%,34.0*,-36.3,?
COc1ccc2c(C=O)c[nH]c2c1,-6.9,3.3%,-1.8,2.6,8.28µM*
COC(=O)C[C@H]1C=C[C@H](NC(=O)Nc2ccccc2OC)[C@@H](CO)O1,·,·,·,-6.3,·
COc1ccc(NC(=O)c2ccc(S(=O)(=O)N3CCCC3)cc2)cc1OC,·,?,·,-4.8,?
C#CCOCCOCCOCCNc1nc(N2CCOCC2)nc(N2CCN(C(=O)CCCCCCCCCCNC(=O)[C@@H](CCC(=O)O)n3cc(CCCCCN)nn3)CC2)n1,·,14.7µM*,·,5.1,?
COc1ccccc1C1CCN(Cc2ccc(C)cc2)CC1,-5.9,·,-3.6,9.2,?
NC(=O)Cn1c(S(=O)(=O)Cc2ccccc2)nc2ccccc21,·,·,·,-23.0,·
O=C(O)c1cc(Cl)c(Cl)cc1C(=O)Nc1cccnc1,-12.9,19.8%,4.4,19.4,0.0%
COc1ccc(N(CC(=O)NCc2ccncc2)S(=O)(=O)c2ccc(C)c([N+](=O)[O-])c2)cc1,-7.3,1.85µM*,-1.4,9.2,-0.9%
CCN1CCc2c(sc(NC(=O)c3ccc(S(=O)(=O)N(CCOC)CCOC)cc3)c2C(N)=O)C1,·,·,·,5.2,·
COc1ccc(CCNC(=O)CCCn2c(=O)c3ccccc3n(Cc3ccccc3C)c2=O)cc1OC,·,·,·,14.0,·
O=C(CSCc1nc2cccnc2n1C1CCCCC1)NCc1cccc(Br)c1,·,·,·,-0.4,·
COc1ccc(NC(=S)N(CCc2c(C)[nH]c3ccc(C)cc23)Cc2cccs2)cc1,5.5,0.0%,-3.2,-29.7,-96.0%
